An excerpt weighted towards active compounds, which were near 1.2% of everything screened.
Gli-Sufu block: blocks Gli-Sufu signaling in a luciferase reporter; AID 588413; Sufu-KO-LIGHT fibroblasts, Gli luciferase reporter luminescence; 0.74% of 340,000 active; inhibition, % at 5 µM;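 active = inhibition above about 55%, limit read from the data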;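 also: 0% = DMSO-treated cells and 100% = wells with medium but no cells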
NR2F2 inh: NR2F2 (human) inhibition, primary screen; AID 686940; HEK293T NGFI-A luciferase reporter, luminescence; 0.7% of 370,000 active; inhibition, % at 8.6 µM; P24468;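 active = inhibition above a per-plate cutoff, mean inhibition of test wells between control levels plus 3 SD, cut at about 38% in these data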;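 also: cells cotransfected with COUP-TFII expression vector driving the NGFI-A reporter; 0% = median of COUP-TF2 test wells and 100% = reporter-only cells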
SRC1 inh: inhibitors of human steroid receptor coactivator 1 (SRC1); AID 588354; 0.12% of 360,000 active; HEK293 GAL4-SRC1 luciferase reporter, luminescence; Q15788; inhibition, % at 3.6 µM;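 active = inhibition above the campaign mean plus 3 SD, with each screening campaign given its own cutoff, cut at about 60% in these data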;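 also: 0% = DMSO treated cells and 100% = gossypol at 36 µM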
Target sequence (Q15788 whole entry, looked up, the tested form may be a part): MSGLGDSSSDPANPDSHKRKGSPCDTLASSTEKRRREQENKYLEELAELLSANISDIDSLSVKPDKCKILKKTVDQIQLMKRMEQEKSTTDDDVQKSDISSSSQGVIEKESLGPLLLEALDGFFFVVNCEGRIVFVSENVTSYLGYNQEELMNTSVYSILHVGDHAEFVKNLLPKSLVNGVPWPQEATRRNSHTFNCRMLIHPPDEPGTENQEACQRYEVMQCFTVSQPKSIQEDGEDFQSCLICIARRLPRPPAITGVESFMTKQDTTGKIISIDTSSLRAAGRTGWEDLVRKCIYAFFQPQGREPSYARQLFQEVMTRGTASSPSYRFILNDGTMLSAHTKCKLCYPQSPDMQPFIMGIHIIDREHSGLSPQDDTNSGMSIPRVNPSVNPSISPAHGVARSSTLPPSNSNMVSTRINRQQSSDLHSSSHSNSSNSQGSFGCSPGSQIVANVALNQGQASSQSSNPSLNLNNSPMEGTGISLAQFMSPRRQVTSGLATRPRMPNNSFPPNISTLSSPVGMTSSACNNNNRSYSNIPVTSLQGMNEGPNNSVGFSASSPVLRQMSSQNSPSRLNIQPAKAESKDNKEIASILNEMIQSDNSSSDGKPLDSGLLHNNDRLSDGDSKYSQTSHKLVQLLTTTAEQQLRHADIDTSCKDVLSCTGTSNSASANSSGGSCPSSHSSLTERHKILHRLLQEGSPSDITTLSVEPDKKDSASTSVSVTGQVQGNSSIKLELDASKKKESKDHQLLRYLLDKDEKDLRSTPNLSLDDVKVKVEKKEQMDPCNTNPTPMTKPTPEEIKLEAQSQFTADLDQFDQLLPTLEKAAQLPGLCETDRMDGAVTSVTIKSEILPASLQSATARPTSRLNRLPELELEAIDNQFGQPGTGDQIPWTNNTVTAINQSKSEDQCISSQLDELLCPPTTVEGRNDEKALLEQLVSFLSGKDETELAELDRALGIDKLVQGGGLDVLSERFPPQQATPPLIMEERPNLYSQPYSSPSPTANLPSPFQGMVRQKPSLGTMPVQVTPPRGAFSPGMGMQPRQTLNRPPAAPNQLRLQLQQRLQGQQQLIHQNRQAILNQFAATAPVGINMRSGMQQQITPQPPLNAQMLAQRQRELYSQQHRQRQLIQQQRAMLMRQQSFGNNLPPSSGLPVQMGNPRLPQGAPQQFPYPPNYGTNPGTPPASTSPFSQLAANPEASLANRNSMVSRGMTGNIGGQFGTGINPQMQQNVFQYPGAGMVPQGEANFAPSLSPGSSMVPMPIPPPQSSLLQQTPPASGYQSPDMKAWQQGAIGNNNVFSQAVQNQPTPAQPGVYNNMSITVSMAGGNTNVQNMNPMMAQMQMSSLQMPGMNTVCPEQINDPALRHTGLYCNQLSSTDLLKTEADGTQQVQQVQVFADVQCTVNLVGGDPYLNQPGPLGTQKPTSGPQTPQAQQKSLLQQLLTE
NCOA2 inhibitor: human SRC2 (NCOA2) inhibition; HEK293 GAL4-SRC2 luciferase reporter, luminescence; inhibition, % at 9 µM; AID 651957; 0.17% of 370,000 active; Q15596;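 active = inhibition above the mean inhibition of all tested compounds plus 3 SD, set per campaign, cut at about 52% in these data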;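 also: 0% = DMSO treated cells and 100% = cells given Gossypol at 36 µM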
NCOA3 inh: human NCOA3 inhibition; inhibition, % at 3.6 µM; 0.17% of 360,000 active; AID 588352; HEK293 GAL4-SRC3 luciferase reporter, luminescence; Q9Y6Q9;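 active = inhibition above a per-campaign cutoff, the mean of all compounds plus 3 SD, cut at about 60% in these data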;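 also: 0% = DMSO-treated cells and 100% = gossypol-treated cells at 36 µM; higher means less SRC3-driven luciferase light from the GAL4 reporter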
NR5A2 inv ag: suppresses constitutive activity of human LRH-1 | O00482 | HEK293T StAR-luciferase reporter, LRH-1 transfected, 24 h | inhibition, % at 3.6 µM | 0.13% of 360,000 active | AID 602396;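 active = inhibition above the mean inhibition of all tested compounds plus 3 SD, cut at about 73% in these data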;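 also: 0% = DMSO wells and 100% = reporter-only cells lacking LRH-1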
Gli antag conf: confirmation of Gli-SUFU pathway antagonists; shares compounds with Gli-Sufu block; Sufu-KO-LIGHT cells, Gli luciferase reporter, luminescence; inhibition, % at 5 µM; 40% of 2,500 active;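 active = mean inhibition at 5 µM reaching about 45%, limit read from the data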;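 also: plate controls were DMSO-treated cells for no effect and wells lacking cells for full effect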
Gli cytotox: cytotoxic in Gli-SUFU antagonist counter-screen. shares compounds with Gli-Sufu block. Sufu-KO-LIGHT cells cytotoxicity, ATP luminescence. cytotoxicity, % at 5 µM. 32% of 2,500 active. AID 651994;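 active = mean cytotoxicity at 5 µM above about 25%, limit read from the data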;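 also: cells exposed to compound overnight for roughly 16 to 18 hours; plate controls were DMSO wells with cells for no effect and medium without cells for full effect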
Wnt3a counter: inhibits Wnt3a reporter, counter-screen for Gli-SUFU antagonists | shares compounds with Gli-Sufu block | Wnt-LIGHT cells, Wnt3a-driven luciferase reporter, luminescence | inhibition, % at 6.25 µM | 20% of 2,500 active | AID 651995;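 active = mean inhibition above about 25%, limit read from the data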
Numbers without * were called inactive; . = no result given.

SMILES | Gli-Sufu block | NR2F2 inh | SRC1 inh | NCOA2 inhibitor | NCOA3 inh | NR5A2 inv ag | Gli antag conf | Gli cytotox | Wnt3a counter
CN(CC(=O)Nc1ccc(F)cc1)C(=O)COC(=O)c1cc(Br)c(Br)s1 | 65* | 10 | -6 | -2 | 8 | -14 | 9 | -13 | -6
CC(=O)O/N=C(\N)c1cnn2c(C(F)(F)F)cc(C(F)(F)F)nc12 | -10 | -5 | 21 | -4 | 6 | 4 | . | . | .
CCOC(=O)[C@]12CCCCC/C=C\1N(CCc1ccc(Cl)cc1)C(=O)[C@H]2CC(=O)N1CCCCC1 | . | -20 | . | -12 | . | . | . | . | .
CCCCCCCOc1ccc(OC(=O)c2cccnc2)cc1 | 74* | 13 | -2 | -30 | -27 | 0 | 60* | 20 | -8
CCOC(=O)C1CCCN(CC(O)COC(c2ccccc2)c2ccccc2)C1 (stereo not drawn) | 70* | 7 | -11 | 22 | -4 | 23 | 9 | 11 | -32
O=c1nc2ccccc2c(NS(=O)(=O)c2ccccc2)n1-c1ccccc1 | 83* | 3 | 5 | -11 | 20 | 6 | 27 | 15 | -15
CSc1n[nH]c(-c2cccs2)n1 | . | -15 | . | 10 | . | . | . | . | .
CCOC(=O)N1CCN(C(=O)CCCn2c(=S)[nH]c3ccsc3c2=O)CC1 | -36 | 27 | 2 | -33 | 11 | -10 | . | . | .
Cc1ccc(C)c(C(=O)COc2ccc(C)nc2[N+](=O)[O-])c1 | 0 | -11 | -9 | -13 | -9 | -10 | . | . | .
CCCCC(=O)Nc1nc(C)c(-c2csc(Nc3cc(OC)ccc3OC)n2)s1 | 95* | -21 | 8 | -1 | -28 | 12 | 33 | 25 | 17
COc1ccc(N2CC(O)(c3ccc(OC(F)F)cc3)[N+]3=C2CCCC3)cc1 (stereo not drawn) | 13 | 12 | 8 | -44 | 5 | 1 | . | . | .
COC(=O)c1cc2c(c3c4cc(OC)ccc4n(S(=O)(=O)c4ccc(F)cc4)c13)C(=O)N(Cc1ccccc1)C2 | . | -10 | . | 3 | . | . | . | . | .
COc1ccc2cc(C(=O)NCc3ccccc3)[nH]c2c1 | 51 | 14 | -12 | -22 | -15 | -44 | 31 | 11 | -59
Cc1ccc(Cc2c(-c3cccc(Br)c3)nc3c4ccccc4ccn23)cc1 | . | 1 | . | -22 | . | . | . | . | .
CCn1cc(C(=O)N2CCN(c3ccc(F)cc3)CC2)c(=O)c2ccc(C)nc21 | . | 10 | . | -18 | . | . | . | . | .
COc1ccccc1CCNC(=O)c1cc(-c2ccncc2)nc2ccc(Br)cc12 | 67* | 2 | -18 | -20 | 3 | -6 | 32 | 25* | 4
CCOC(=O)C(NCc1ccccn1)(NC(=O)c1cccnc1)C(F)(F)F (stereo not drawn) | 96* | 22 | 6 | -3 | 7 | 0 | 12 | 5 | -3
CCn1c2ccccc2c2cc(NC(=O)COC(=O)c3ccc(F)cc3F)ccc21 | . | 5 | . | 2 | . | . | . | . | .
CC(C)CN1C(=O)C[C@@]2(C(=O)N(C)c3ccc(NS(=O)(=O)C4CCCCC4)cc32)C1c1ccccc1 (stereo partly drawn) | . | 11 | . | -2 | . | . | . | . | .
COc1cc(C(=O)NNC(=S)NC(=O)c2ccc(F)cc2)cc(OC)c1OC | 57* | 5 | 12 | -22 | 19 | 3 | 14 | 18 | -19
N=c1c(-c2nc3ccccc3[nH]2)cc(C(=O)c2ccco2)nn1-c1ccccc1 | 62* | 2 | -5 | -1 | 0 | 4 | 35 | 6 | -118
CCOC(=O)/C(=C\Nc1cccc(OCc2ccccc2)c1)NC(=O)c1ccccc1 | . | 9 | . | -8 | . | . | . | . | .
O=C(Nc1ccc(CN2CCOCC2)cc1)c1ccc(Cl)cc1 | . | -13 | -55 | -32 | -67 | -68 | . | . | .
Cc1cccc(C(=O)NC2CCN(C(=O)Nc3ccccc3C)CC2)c1 | 67* | 5 | 10 | 8 | 7 | 0 | 24 | 0 | 4
COc1ccc(/C=N/N2CCN(c3ccccc3OC)CC2)cc1OC | -10 | -2 | -23 | -7 | -13 | -20 | . | . | .
SMILES | Gli-Sufu block | NR2F2 inh | SRC1 inh | NCOA2 inhibitor | NCOA3 inh | NR5A2 inv ag | Gli antag conf | Gli cytotox | Wnt3a counter
COc1ccc(CCNC(=O)C2CCN(S(=O)(=O)c3cccc4cccnc34)CC2)cc1OC | 52 | . | -30 | . | -14 | -22 | 23 | 0 | -17
O=C(N/N=C\c1cc(Cl)ccc1O)c1ccc(S(=O)(=O)N2CCCCC2)cc1 | 73* | 8 | 12 | -1 | 27 | -3 | 78* | 37* | 61*
CC1(C)CC(=O)C/C(=N/NC(=O)CCCOc2ccc(Cl)cc2Cl)C1 | 99* | 1 | -19 | 3 | 8 | -12 | 8 | 17 | -43
CCC(/C=C1\Sc2ccc(OC)cc2N1CC)=C\c1sc2ccc(OC)cc2[n+]1CCCS(=O)(=O)[O-] | 70* | -3 | 3 | 16 | 2 | 8 | 82* | 40* | 5
Cc1ccc2c(c1)N(CCC(=O)NCc1ccccn1)C(=O)CO2 | 53 | 20 | 13 | -25 | -2 | -9 | 8 | 0 | 5
CC1(C)CC(=O)C2=C(C1)OC(c1ccc(O)cc1)C(C#N)=C2N (stereo not drawn) | 51 | 14 | -1 | -9 | 10 | -3 | 11 | 2 | -6
CC(C)c1nnc(NC(=O)CC(=O)Nc2ccccc2C(=O)O)s1 | 52 | -12 | -5 | -30 | -17 | -35 | 44 | -5 | 48*
CCc1c(C)nc2ncnn2c1NCCc1ccccc1 | 23 | 24 | 14 | -17 | 0 | 6 | . | . | .
Cc1ccc([C@H]2C[C@]34CN(Cc5ccccc5)S(=O)(=O)[C@H]3C[C@H]2O4)cc1 | . | -2 | . | -7 | . | . | . | . | .
COC(=O)C(C)Sc1nc2c(cnn2-c2ccccc2)c(=O)[nH]1 (stereo not drawn) | 2 | 14 | 9 | -12 | 15 | 16 | . | . | .
O=C(N/N=C/c1cc2ccccc2nc1Cl)[C@H]1C[C@@H]1c1ccccc1 | 73* | 8 | -8 | 18 | 13 | 4 | 37 | 17 | -59
O=C(Nc1ccccc1Cl)O[C@@H]1CC[C@@]23CCCN2C(=O)CCC[C@H]3C1 | . | 2 | . | . | . | . | . | . | .
O=C(COC(=O)c1cnccn1)c1ccc2ccccc2c1 | 6 | 9 | 3 | 2 | 6 | -9 | . | . | .
CCC[C@H]1[C@@H](OC(=O)NCc2ccc(OC)cc2)CC[C@@]23CCCN2C(=O)CCC[C@@H]13 | . | -11 | . | . | . | . | . | . | .
CCCCN(CC)CCCNC(=O)c1cc2c(-c3ccc(OC)c(OC)c3)nn(C)c2s1 | 56* | -14 | -6 | -38 | -12 | -15 | 17 | 11 | -14
Brc1ccc(C2=Nn3c(Cn4nnc5ccccc54)nnc3SC2)cc1 | 55 | -2 | 12 | 6 | 2 | -4 | 32 | 4 | -36
COC(=O)c1cc2c(c3c4cc(OC)ccc4n(C(=O)c4ccccc4)c13)C(=O)N(C1CCCCC1)C2 | . | -10 | . | 1 | . | . | . | . | .

Source: PubChem BioAssay (several laboratories)
